GoLoco inh red: RGS12 GoLoco-Gai1 interaction inhibition; Gai1:RGS12 GoLoco peptide FP, rhodamine, 10 min; Potency, µM (highest dose often 61.6 µM), without a hit: at the highest dose activity, negative = inhibition, actives largely listed as inhibitors; hit rate 0.44% among 230,000; AID 880; active = well fitted inhibition curve with a large enough effect, not every such curve was filed as active; inactive = no such curve, though single readings can be large or run the other way; also: potency is read from the fitted curve at half-maximal effect; % is scaled to controls: 0 for no effect and ±100 for the full control effect; nearly all actives have a fitted effect of over 30% in size
Target sequence (P63096 whole entry, looked up): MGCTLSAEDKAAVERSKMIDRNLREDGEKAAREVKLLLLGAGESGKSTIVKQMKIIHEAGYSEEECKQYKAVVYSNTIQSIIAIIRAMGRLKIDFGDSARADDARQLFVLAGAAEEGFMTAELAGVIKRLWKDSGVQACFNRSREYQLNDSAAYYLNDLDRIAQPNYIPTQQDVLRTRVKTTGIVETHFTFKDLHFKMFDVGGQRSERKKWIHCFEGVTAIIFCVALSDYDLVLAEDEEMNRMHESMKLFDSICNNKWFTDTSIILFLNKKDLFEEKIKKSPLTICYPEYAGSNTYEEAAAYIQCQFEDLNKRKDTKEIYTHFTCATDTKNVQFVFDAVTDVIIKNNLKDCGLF
ALDH1A1 inh: blocks purified human ALDH1A1 activity | Potency, µM (doses to about 75.3 µM), inactives show at the highest dose activity, negative = inhibition, actives largely listed as inhibitors | hit rate 7.3% among 220,000 | Purified ALDH1A1, NADH fluorescence, propionaldehyde substrate; active = well fitted inhibition curve with a large enough effect, not every such curve was filed as active; inconclusive = small, poorly fitted or top-dose-only effect, or another doubt; inactive = no such curve, though single readings can be large or run the other way;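 also: potency is read from the fitted curve at half-maximal effect; plate controls were no enzyme wells and a reference inhibitor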
HttQ103 aggreg: reduces HttQ103-GFP aggregates in PC12 cells | PC12 HttQ103-GFP aggregates, Acumen cytometry, 40 h | Potency, µM (titrated, usually from 46.1 µM), for the others: at the top dose activity change, negative = inhibition, most hits filed as inhibitors | hit rate 1.1% among 220,000 | AID 1688; also: potency is read from the fitted curve at half-maximal effect; % is scaled to controls: 0 for no effect and ±100 for the full control effect; nearly all actives have a fitted effect of over 60% in size
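Ecdysone-promoter PC12 model expressing HTT exon 1 Q103 fused to GFP, induced by tebufenozide at 100 nM final. Compounds titrated; aggregates sized 1–25 µm scored on a 488 nm laser cytometer.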
HPGD block: blocks human HPGD enzyme activity; P15428; purified HPGD, NADH fluorescence kinetic, PGE2 substrate; Potency, µM, inactives show at the top dose activity change, negative = inhibition, usual class: inhibitors; hit rate 4.3% among 150,000; active = well fitted inhibition curve with a large enough effect, not every such curve was filed as active; inconclusive = small, poorly fitted or top-dose-only effect, or another doubt; inactive = no such curve, though single readings can be large or run the other way; also: potency is read from the fitted curve at half-maximal effect; % is scaled to controls: 0 for no effect and ±100 for the full control effect
Target sequence (P15428 whole entry, looked up): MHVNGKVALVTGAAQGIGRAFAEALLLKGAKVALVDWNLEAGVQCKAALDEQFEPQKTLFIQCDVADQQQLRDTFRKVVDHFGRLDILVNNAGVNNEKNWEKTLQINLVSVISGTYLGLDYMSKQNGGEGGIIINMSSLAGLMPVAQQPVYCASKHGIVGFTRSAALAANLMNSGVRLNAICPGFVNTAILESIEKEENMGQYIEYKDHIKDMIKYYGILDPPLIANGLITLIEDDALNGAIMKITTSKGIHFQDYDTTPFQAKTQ
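NADH formation kinetics: reaction with 30 uM PGE2 and 1 mM NAD+ (final), 20 nM enzyme, Tris-HCl pH 8 with Tween 20, after 15 min compound preincubation at room temperature. Fluorescence change, last versus first of five reads.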
PNC assembly inh: perinucleolar compartment assembly inhibition | hit rate 3.1% among 140,000 | PC3M PTB-GFP, PNC prevalence imaging, 16 h; active compounds read low | activity change (PNC), negative = inhibition, % at 10 µM;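 active = readout at or below -70, meaning at least 70% loss of cells showing the perinucleolar compartment, a nuclear body marking cancer cells; inconclusive = readout between -30 and a set limit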;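 also: plate controls were DMSO wells for no effect and camptothecin positive control wells for full effect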
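Read-out is percentage of cells bearing a perinucleolar compartment, from automated 20x imaging of fixed, Hoechst-stained PC3M PTB-GFP cells. Cells were seeded 4 h, then exposed 16 h to compound (23 nl of library stock) in duplicate plates.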
HTT cytoprotect: Huntington cell model cytoprotection by ATP luminescence. Potency, µM (doses to about 56.4 µM), without a hit: cytoprotection (ATP increase), hits mostly activators. hit rate 0.14% among 230,000. AID 1471. PC12 HTT-Q103 induced, cytoprotection, ATP luminescence, 40 h; also: potency is read from the fitted curve at half-maximal effect; % of control where 0% means no effect; nearly all actives have a fitted effect of over 45% in size
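ATP quantification (ATPlite) reports survival of PC12 cells in which tebufenozide, 100 nM final, switches on Htt exon 1 with 103 glutamines linked to GFP; compounds are titrated.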
* hit, by the source's call; u = inconclusive; x = not tested or not shown; [ ] = another dose, or the depositor's remark. Only some compounds are listed: those with a hit (about 11% of all), similar ones and a draw of the others. Unless noted, calls follow the shape of the dose curve; as a rule, active = well fitted curve in the direction sought with a large enough effect; inconclusive = small, poorly fitted or top-dose-only effect, or another doubt; inactive = no such curve, though single readings can be large; an effect the other way counts as inactive or inconclusive.

SMILES	GoLoco inh red	ALDH1A1 inh	HttQ103 aggreg	HPGD block	PNC assembly inh	HTT cytoprotect
CC(C)(C)C(=O)[C@H]([C@@H](c1ccccc1)N1CCOCC1)N1CCOCC1	x	x	x	x	x	19%[10 µM]
CSc1ccc(S(=O)(=O)NCCSC(C)(C)C)cc1	8%	7.9µM*	-30%	-12%	-14	14%[10 µM]
CC1=C(C(=O)O)N2C(=O)[C@@H](NC(=O)[C@@H](N)C3=CCC=CC3)[C@@H]2SC1	x	x	x	x	x	5%[1.9 µM]
CCOC(=O)CCN1C(=O)[C@H]2[C@H]3[C@H](O)[C@H](O)C/C(=N/O[C@@H]4O[C@@H](COC(C)=O)[C@@H](OC(C)=O)[C@@H](OC(C)=O)[C@H]4OC(C)=O)[C@H]3CC[C@@H]2C1=O	x	0%[13.5 µM]	x	x	x	2%[10 µM]
O=S(=O)(O)c1cc(N=[N+]([O-])c2cc(S(=O)(=O)O)c3ccccc3c2)cc2ccccc12	-20%[14.2 µM]	u	x	-19%	x	10%[10 µM]
O=C(Nc1nnc(C(F)(F)F)s1)c1ccc(N2C(=O)C3C4C=CC(C4)C3C2=O)cc1 (configuration not stated)	-1%	1%	-27%	14µM*	14	-26%
CCOc1ccc(S(=O)(=O)N2Cc3ccccc3CC2C(=O)O)cc1 (configuration not stated)	-59%	x	-15%[9.22 µM]	x	x	-14%[10 µM]
Cc1cc(C(=O)N/N=C2\CCCc3ccccc32)c(C)o1	6%	-4%	-8%	-8%	-113*	x
CC(C)=CCC/C(C)=C/CO/N=C1/[C@H]2O[C@@H]2[C@@H](O)[C@H]2[C@H]1CCn1c(=O)n(-c3ccccc3)c(=O)n12	x	u	x	x	x	-13%[10 µM]
O=C(OCC#CCSc1nnc(-c2cccc3ccccc23)o1)c1cccs1	7%	u	-2%	u	-12	-38%
O=C(NC1CCCCCC1)c1cccs1	19%	u	6%	25µM*	u	-9%[10 µM]
Cc1cccc(C(OC(=O)c2ccco2)C(=O)NCc2ccccc2)n1 (configuration not stated)	1%	-9%	5%	-13%	u	-15%[10 µM]
Cc1ccc(NC(=S)/C(=C(\[O-])c2ccc(F)cc2)[n+]2ccccc2)cc1	8%	10µM*	-8%	x	x	-35%
Cc1ccc(C(CC(=O)N2CCCC2)c2ccccc2)c(O)c1C (configuration not stated)	-12%	6%	2%	7.9µM*	15	14%[10 µM]
Cc1ccc(NC(=O)N2CCC(c3nc4c(nnn4Cc4cccc(Cl)c4)c(=O)[nH]3)CC2)cc1	14%	-17%	-3%	2µM*	u	-19%
Cc1cccc(N/C=C(\[N+](=O)[O-])S(=O)(=O)c2ccccc2)c1C	-12%	25µM*	-1%	x	x	0%[10 µM]
Cc1ccc(C2(C)NC(=O)N(CC(=O)Nc3cc(S(=O)(=O)N4CCOCC4)ccc3C)C2=O)cc1 (configuration not stated)	-11%	2%	6%	-6%	-115*	x
Cc1cc(NC(=O)CSc2nncn2-c2ccccc2)no1	-1%	0%	-8%	x	x	-31%
CC(=O)N[C@H](c1ccccc1)[C@@]1(C)C[C@@H]1[C@@H](C)C(=O)Nc1ccc2ccccc2c1	8%	u	x	-6%	x	u
O=C(Nc1ccccc1Cl)ON=C1c2ccccc2-c2ccccc21	1%	u	u	-30%	28	13%
O=C(CCn1c(=S)[nH]c2ccccc2c1=O)NCC1CCCO1 (configuration not stated)	1%	u	-4%	28µM*	36	-1%[10 µM]
CCCN1Cc2cccc(C(=O)Nc3ccc4c(c3)OCCO4)c2C1=O	6%	-12%	-6%	-9%	-106*	4%
CCOC(=O)CC1C(=O)NCCN1c1nc2ccc(C)cn2c(=O)c1/C=C1\SC(=S)N(CC(C)C)C1=O (configuration not stated)	168%	x	-7%[9.22 µM]	x	x	-4%[10 µM]
COc1c(O)c2c(=O)cc(OC)c3c4c(OC)cc(=O)c5c(O)c(OC)c(C[C@@H](C)OC(=O)c6ccccc6)c(c(c1C[C@@H](C)OC(=O)Oc1ccc(O)cc1)c23)c54	16µM*	-8%	x	x	x	-36%
O=C(O)CSc1ccccn1	11%	-3%	-17%	-15%	u	-4%
SMILES	GoLoco inh red	ALDH1A1 inh	HttQ103 aggreg	HPGD block	PNC assembly inh	HTT cytoprotect
CCOc1ccccc1C1C(C(N)=O)=C(C)Nc2nc(-c3cccc(C)c3)nn21 (configuration not stated)	2%	20µM*	-7%	-7%	u	-16%
O=c1[nH]c(SCc2n[nH]c(=S)n2-c2ccccc2)nc2sc3c(c12)CCC3	0%	-8%	1%[9.22 µM]	13µM*	64	-13%
COc1ccc(NC(=O)c2cc(-c3ccccc3)oc2C)cc1	9%	u	14%	22µM*	u	x
C/C(CC(=O)NCc1ccco1)=N\NC(=O)Cc1cccc2ccccc12	-5%	13µM*	7%	-11%	15	-10%
Cc1ccc(N(CC(=O)N2CC(=O)Nc3ccccc32)S(=O)(=O)c2ccc3c(c2)OCCO3)cc1	10%	u	-3%	-14%	-100*	12%[10 µM]
CCOc1ccc(C2=Cc3cc(OC)c(OC)cc3C(=C(Cl)Cl)O2)cc1	-10%	u	32%	-13%	14	-6%
C[C@@]12CCC(=O)C=C1CC[C@H]1[C@H]3CC[C@](O)(C(=O)CO)[C@]3(C)CC[C@@H]12	x	x	x	x	x	-20%[1.9 µM]
COC(=O)c1ccc(NC(=O)CN2CCN(c3ccc(Cl)cc3)CC2)cc1	1%	22µM*	-4%	-28%	6	11%[10 µM]
COCC(O)CSc1c([N+](=O)[O-])nc(C)n1Cc1ccc(OC)c([N+](=O)[O-])c1 (configuration not stated)	-5%	25µM*	-5%	-4%	u	-5%[1.9 µM]
C/C=C/c1ccc(OCCn2cncn2)c(OC)c1	-15%	25µM*	-3%	-5%	u	15%[10 µM]
O=C(NC1CCCC1)c1nc2c(nnn2Cc2cccc(Cl)c2)c(=O)[nH]1	-4%	-4%	-9%	2.5µM*	9	-17%
COc1ccc2cc(C(c3nnnn3Cc3ccccc3)N3CCCCCC3)c(=O)[nH]c2c1 (configuration not stated)	3%	14µM*	24%	-8%	2	-28%[10 µM]

Source: PubChem
